Assay outcomes deposited in PubChem BioAssay by several laboratories.
SKKanGAS inh: blocks kanamycin growth of S. pyogenes SKKanGAS strain; BacTiter-Glo, 6 h; inhibition, % at 7.5 µM; 300,000 compounds, 1.3% hits;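 active means mean replicate score, as percent of positive control median, at least 50; inconclusive means mean below 50 but one replicate at or above 50; inactive means mean and every replicate below 50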;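 further: strain carries kanamycin resistance gene driven by streptokinase promoter and grows in 40 µg/ml kanamycin; loss of luminescence reflects streptokinase promoter inhibition or plain growth inhibition; 0% = median of DMSO wells and 100% = positive control at its reference dose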
tim23-1 inh: tim23-1 yeast growth inhibition; AID 463212; S. cerevisiae tim23-1 growth, BacTiter-Glo luminescence, 24 h; 330,000 compounds, 1.3% hits; inhibition, % at 20 µM;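 active means growth inhibition of the mutant yeast at or above 50%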;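 further: temperature-sensitive mutant grown at 25 °C; plate controls were DMSO-treated mutant yeast for no effect and medium wells lacking yeast for full effect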
NALP3 yeast inh: inhibitors of NALP3 inflammasome in yeast. Yeast reconstituted NLRP3/ASC/caspase-1, beta-gal luminescence, 24 h. inhibition, % at 10 µM. 330,000 compounds, 0.39% hits;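 active means inhibition of 50% or more; inactive means inhibition below 50%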;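 further: plate controls were induced DMSO wells for no effect and uninduced yeast grown without galactose for full effect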
tim10-1 inh: inhibits growth of tim10-1 mutant yeast. S. cerevisiae tim10-1 ts strain growth, BacTiter-Glo, 24 h. inhibition, % at 20 µM. AID 463190. 330,000 compounds, 2.2% hits;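 active means inhibition of at least 40%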;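 further: mutant grown at 25 °C; 0% = DMSO wells with yeast and 100% = wells holding no yeast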
PfHsp90 set2: inhibits growth of yeast expressing Plasmodium falciparum Hsp90; S. cerevisiae expressing PfHsp90, BacTiter-Glo ATP, 48 h; yeast lacking PDR1 and PDR3 efflux regulators; inhibition, % at 9.4 µM; 310,000 compounds, 0.32% hits; AID 504621;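 active means every replicate shows inhibition above about 80%, whatever the replicate mean, limit read from the data; inconclusive means mean inhibition reaches the set limit but some replicate falls short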;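 further: 0% = DMSO neutral controls and 100% = 20 µM radicicol positive controls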
TIM10 inh: TIM10 yeast growth inhibition | S. cerevisiae TIM10 strain growth, BacTiter-Glo luminescence, 24 h | inhibition, % at 10 µM | 330,000 compounds, 1.4% hits;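 active means inhibition of 40% or more at the single tested concentration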;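 further: wild-type TIM10 isogenic control strain grown at permissive 25 °C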
tim10-1 conf: confirmation of tim10-1 mutant yeast growth inhibitors; shares compounds with tim10-1 inh; S. cerevisiae tim10-1 ts strain growth, BacTiter-Glo, 24 h; inhibition, % at 20 µM; 7,400 compounds, 56% hits; AID 463213;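 active means inhibition of yeast growth at or above a set limit in either of two repeat tests at 20 µM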;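 further: tim10-1 mutant grown at permissive 25 °C to find synthetic lethal compounds; 0% = DMSO yeast wells and 100% = medium wells without yeast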
Numbers without * were called inactive; ? = inconclusive; . = no result given. Hits are enriched below; roughly 4.5% of the tested compounds scored in any of these assays.

SMILES | SKKanGAS inh | tim23-1 inh | NALP3 yeast inh | tim10-1 inh | PfHsp90 set2 | TIM10 inh | tim10-1 conf
NC(=O)c1ccsc1NC(=O)COC(=O)c1nc(Cl)ccc1Cl | 0.1 | 15.9 | 18.0 | 2.8 | . | -10.9 | .
CC1CCCC(C)N1C(=O)COC(=O)C12CC3CC(CC(Cl)(C3)C1)C2 (centres undefined) | . | 42.1 | 14.0 | 19.8 | -2.3 | 20.7 | .
CN1C(=O)/C(=C/c2cccc(Cl)c2)Sc2ccc(C(=O)N3CCCC3)cc21 | -0.7 | 32.8 | 14.2 | 51.9* | . | 10.1 | 9.8
N/C(=N\OC(=O)Nc1ccccc1)c1ncc(C(F)(F)F)cc1Cl | 6.8 | 44.7 | -0.8 | 25.7 | -3.7 | 25.0 | .
O=C(Nc1ccccc1-c1ccccc1)NC1CC2CCCC(C1)N2CCc1ccccc1 (centres undefined) | -3.3 | 6.5 | 0.0 | 8.0 | 4.9 | 17.0 | .
Cc1sc2ccc3sccc3c2[n+]1C | 2.9 | 25.5 | 17.5 | 43.5* | 3.8 | 19.9 | 46.0*
CC(=O)Nc1ccc(NC(=O)C(C)Sc2nnc(C3CC3)n2-c2ccccc2)cc1 (centres undefined) | . | -15.0 | 23.6 | -12.7 | 4.5 | -7.5 | .
CCOc1ccc(/C=N/n2cc(-c3ccccc3)[nH]c2=S)cc1 | 16.3 | -3.1 | 13.7 | 42.1* | -11.6 | 21.4 | 14.9
Cc1ccc(N2CN=C(c3ccccc3)NC2=S)cc1 | -0.1 | 23.0 | 26.4 | 43.9* | -16.1 | 3.6 | 0.8
Cc1cc(-c2ccc(C)c(S(=O)(=O)N3CCN(c4ccccn4)CC3)c2)on1 | -2.0 | 39.2 | 20.4 | 42.1* | -4.1 | 18.4 | 31.8*
COc1ccc(N2C(=O)C(Cl)=C(N3CCCC(C)C3)C2=O)cc1 (centres undefined) | -1.8 | 31.5 | 7.1 | 41.6* | 4.1 | 27.6 | 28.9
CC(=NNC(=O)c1ccc(NS(=O)(=O)c2cccs2)cc1)c1ccc(OCC(N)=O)cc1 | . | -0.5 | 12.1 | -1.2 | -1.2 | -1.4 | .
CCc1ccc(/C=C/c2c([N+](=O)[O-])c(=O)n(C)c(=O)n2C)cc1 | 49.9* | 40.9 | 34.1 | 40.2* | 16.0 | 39.4 | 34.6*
Cc1nn(Cc2c(F)c(F)c(F)c(F)c2F)c(C)c1NC(=O)c1ccc(COc2ccccc2Cl)o1 | 15.4 | 29.9 | 0.7 | 46.4* | . | 38.5 | 31.6*
CC(NC(=O)c1ccc(N2CCCC2)c([N+](=O)[O-])c1)c1ccc(S(N)(=O)=O)cc1 (centres undefined) | 5.3 | 3.1 | 16.6 | 5.5 | 11.3 | 5.5 | .
O=c1cc(CN2CCN(S(=O)(=O)c3cccc(Cl)c3)CC2)c2ccc(O)cc2o1 | . | 16.5 | -3.8 | 11.4 | 23.2 | 18.8 | .
Cc1cc(C)cc(NC2=NC3(CCCCC3)N=C(N)N2)c1 | -0.8 | 15.5 | 9.9 | 4.0 | -13.8 | -5.6 | .
O=C(NC1CCCc2ccccc21)C1CCN(S(=O)(=O)c2ccccc2)CC1 (centres undefined) | -4.9 | 23.4 | 4.3 | 40.1* | -2.0 | 26.9 | 23.9
COCCCNC(=O)c1c(N)n(/N=C/c2ccccn2)c2nc3ccccc3nc12 | 36.6 | 8.4 | -2.4 | 42.0* | -7.2 | 29.5 | 26.8
Cc1cccc(NCCC(=O)c2ccc([N+](=O)[O-])cc2)c1C | 2.5 | 21.7 | 15.7 | 40.4* | . | 23.0 | 37.9*
Cc1nnc(C)n1/N=C/c1c(O)ccc2ccccc12 | -2.1 | -2.0 | 8.3 | -8.6 | -12.0 | 16.8 | .
O=c1oc2ccc(Br)cc2cc1-c1nc2ccccc2o1 | -3.1 | 7.1 | 12.0 | 4.2 | 15.5 | -2.7 | .
CCN(C(=O)CSc1ncccc1C(=O)OC(C)C)c1cccc(C)c1 | 7.7 | 41.6 | 13.6 | 41.8* | . | 15.1 | 20.8
Cc1cccc(CC(=O)Nc2cccnc2)c1 | 5.9 | 0.9 | 18.5 | -5.2 | -20.2 | 1.4 | .
CC(=O)c1ccccc1NC(=O)COC(=O)CCC1CCCC1 | . | 9.9 | 13.6 | 6.1 | -33.5 | -4.8 | .
SMILES | SKKanGAS inh | tim23-1 inh | NALP3 yeast inh | tim10-1 inh | PfHsp90 set2 | TIM10 inh | tim10-1 conf
Cc1ccc(C(=O)O/N=C(\N)c2ccc(Br)cc2)cc1C | -9.8 | 21.4 | 31.4 | 35.6 | -0.6 | 20.9 | .
COc1ccc(NC(=O)CN(C)C(=O)c2cn(-c3ccccc3)nc2-c2ccc(Cl)cc2)cc1 | 21.7 | 36.1 | 9.4 | 40.6* | . | 13.6 | 20.5
CC(=O)CSc1ncnc2sc3c(c12)CCC3 | 2.2 | 32.2 | 9.1 | 10.1 | 8.4 | 8.9 | .
CN(Cc1ccccc1)S(=O)(=O)c1ccc(Cl)c(C(=O)NCc2cccnc2)c1 | 8.9 | -5.2 | 19.2 | -8.2 | 26.8 | -11.3 | .
O=C(COc1ccc(F)cc1Br)NCC1(N2CCOCC2)CCCCC1 | . | 41.5 | 12.9 | 13.0 | 2.8 | 2.7 | .
CCCCC1C2=C(CC(C)(C)CC2=O)OC2=C1C(=O)CC(C)(C)C2 | -1.3 | 48.4 | 17.5 | 44.0* | 23.0 | 19.1 | 37.9*
O=C(Cc1ccccc1)N/N=C/c1ccc2cccc(O)c2n1 | -5.9 | 47.8 | 3.7 | 46.9* | -0.1 | 20.0 | 34.5*
Cc1ccc(NCCC(=O)c2cccc([N+](=O)[O-])c2)c(C)c1 | 0.0 | 23.0 | 14.5 | 37.3 | -1.6 | -4.1 | .
CCn1c(=O)c(CCC(=O)N2CCN(c3ccccn3)CC2)c(C)c2c(C)nn(-c3cccc(C)c3)c21 | 49.2 | 29.6 | 18.4 | 36.7 | -12.7 | 9.2 | .
O=S(=O)(c1cccs1)N1CCN(c2ccccc2)CC1 | 0.4 | 7.5 | 43.9 | -2.3 | 7.7 | 3.4 | .
N#C/C(=N\Nc1cccc2ccccc12)c1nnc2n1CCCCC2 | 22.0 | 14.9 | 24.3 | 40.3* | 18.5 | 8.8 | 16.1
Clc1ccc(N2N=C(c3cccs3)CC2c2ccco2)cc1 (centres undefined) | -2.9 | 18.3 | 8.5 | 10.8 | -8.5 | 9.0 | .
COc1cccc(NC(=O)CCc2c(C)nc3nc(CNC(=O)c4cccc(F)c4)nn3c2C)c1 | 3.4 | 16.4 | 2.4 | 5.6 | -0.3 | 11.6 | .
Cn1c(CNC(=O)c2ccc(Cl)cc2)nnc1SCC(=O)N1CCOCC1 | -1.5 | 0.5 | 12.5 | -16.4 | 28.4 | 5.6 | .
COc1ccccc1S(=O)(=O)Cc1ccc(C(=O)NCc2ccccc2)o1 | 2.1 | 8.6 | 8.3 | 19.0 | 14.7 | -4.7 | .
